Measured values taken from PubChem BioAssay (Tox21).
Several values for one entry are separate records, joined by “and”; a condition that tells them apart may be missing. Equal values may be shown once. Inconclusive results are not listed. A call without a number means that no potency is given here. The source holds several records for some structures; these can differ, active in one and inactive in another. Activity calls are given as the source filed them. Unless noted, the call rests on the fitted dose curve.

Assays:
[1] = Nuclear factor erythroid 2-related factor 2/antioxidant responsive element (Nrf2/ARE) small molecule agonists: luciferase reporter gene qHTS assay in human keratinocytes (AID 1919969); further: nearly all actives have a fitted effect of over 35% in size; further: potency means the concentration at half of the fitted maximal effect
[2] = target: Gonadotropin-releasing hormone receptor (Homo sapiens) (UniProt P30968); assay: Human gonadotropin-releasing hormone receptor (GnRHR) small molecule agonists, calcium flux assay in GnRHR-HEK293 cells (AID 1920063); further: nearly all actives have a fitted effect of over 35% in size; further: potency means the concentration at half of the fitted maximal effect
Sequence of Gonadotropin-releasing hormone receptor (Homo sapiens) (P30968 whole entry, looked up): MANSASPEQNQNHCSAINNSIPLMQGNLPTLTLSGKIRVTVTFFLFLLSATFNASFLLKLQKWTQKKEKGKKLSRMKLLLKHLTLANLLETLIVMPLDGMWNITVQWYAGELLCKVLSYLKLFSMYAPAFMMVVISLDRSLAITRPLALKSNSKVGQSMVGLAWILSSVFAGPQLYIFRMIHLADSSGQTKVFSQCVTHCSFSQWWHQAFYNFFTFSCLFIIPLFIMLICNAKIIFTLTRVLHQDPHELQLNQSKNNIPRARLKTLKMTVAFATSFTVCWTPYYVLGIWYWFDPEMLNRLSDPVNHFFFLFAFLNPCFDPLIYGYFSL
Method in brief: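 GnRHR-HEK293, 1500 cells/well, 18 h 37 C/5% CO2; Ca dye 1 h 37 C; cpd pinned (DMSO), agonist mode; kinetic FL 480/540, 3 min, 1 s reads; 15 conc, n=3.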

[3] = target: KiSS-1 receptor (Homo sapiens) (UniProt Q969F8); assay: Human kisspeptin (KISS1R) small molecule agonists, calcium flux assay in KISS1R-HEK293 cells (AID 1920064; active means well fitted activation curve with a large enough effect in the repeat runs; further: potency means the concentration at half of the fitted maximal effect)
Sequence of KiSS-1 receptor (Homo sapiens) (Q969F8 whole entry, looked up): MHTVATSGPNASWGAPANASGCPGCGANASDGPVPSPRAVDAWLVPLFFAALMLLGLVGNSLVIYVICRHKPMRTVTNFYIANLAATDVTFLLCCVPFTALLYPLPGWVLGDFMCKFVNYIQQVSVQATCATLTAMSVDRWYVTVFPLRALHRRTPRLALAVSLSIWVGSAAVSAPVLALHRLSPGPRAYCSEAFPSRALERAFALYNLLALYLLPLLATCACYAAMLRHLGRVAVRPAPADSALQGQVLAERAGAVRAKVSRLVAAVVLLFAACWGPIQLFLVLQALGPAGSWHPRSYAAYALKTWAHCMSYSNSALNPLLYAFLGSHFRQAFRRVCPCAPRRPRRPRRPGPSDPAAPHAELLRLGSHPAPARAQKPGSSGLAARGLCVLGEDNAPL
Method in brief: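 Stable human KISS1R HEK293 line; 18 h plating, 37 C/5% CO2; calcium dye 1 h 37 C; compound pin transfer; kinetic fluorescence Ex/Em 480/540, 3 min.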

[4] = G protein-coupled receptor (GPCR) small molecule agonists, calcium flux assay: HEK293 wild type cell line counter screen (AID 1920065); further: potency means the concentration at half of the fitted maximal effect
Method in brief: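 Kinetic fluorescence at Ex/Em 480/540, recorded every second over 3 min, served as the read-out after compound addition. Each compound was tested at 15 concentrations in triplicate on cells pre-loaded with calcium dye for 1 h.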

[5] = p53 small molecule agonists, cell-based qHTS assay with human liver microsomes (AID 1963577)
Method in brief: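 Fluorescence of the beta-lactamase reporter in p53RE-bla cells, detected with LiveBLAzer substrate (2 h, room temperature, dark), served as the read-out after 16 h compound exposure at 37 C with human liver microsomes and NADPH, each 0.5 mg/mL final.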

[6] = p53 small molecule agonists, cell-based qHTS assay with rat liver microsomes (AID 1963578)
Method in brief: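 Cells carrying a p53 response element–beta-lactamase reporter were plated and rested 5 h, then dosed with compound in DMSO plus rat liver microsomes and NADPH, each at 0.5 mg/mL final. After 16 h at 37 C, LiveBLAzer substrate was added for 2 h.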

[7] = p53 small molecule agonists, cell-based qHTS assay with human liver microsomes: qHTS cell viability counter screen (AID 1963579); further: nearly all actives have a fitted effect of over 45% in size; further: potency means the concentration at half of the fitted maximal effect
Method in brief: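 Cytotoxicity counter screen: p53RE-bla, 4,000 cells/well; 5 h settle, 37 C/5% CO2; cpd + HLM 0.5 mg/mL + NADPH 0.5 mg/mL (final); 16 h, 37 C; CellTiter-Glo, 30 min RT, luminescence.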

[8] = p53 small molecule agonists, cell-based qHTS assay with rat liver microsomes: qHTS cell viability counter screen (AID 1963580); further: nearly all actives have a fitted effect of over 45% in size
Method in brief: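 Viability is assessed in parallel with the p53 reporter read: HCT-116 p53RE-bla cells receive compounds plus rat microsomes and NADPH (0.5 mg/mL final apiece), incubate 16 h at 37 C, and then CellTiter-Glo luminescence is recorded.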

[9] = p53 small molecule agonists, cell-based qHTS assay: qHTS cell viability counter screen (AID 1963581); further: nearly all actives have a fitted effect of over 45% in size
Method in brief: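 HCT-116 p53RE-bla cells, 4,000/well, plated 5 h before compound pin transfer; 16 h at 37 C; bla substrate 2 h RT; then CellTiter-Glo, 30 min RT, luminescence.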

[10] = cAMP Responsive Elements (CRE) small molecule agonists, cell-based qHTS assay (AID 1963590)
Method in brief: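 HEK 293T CRE-bla, 2,000 cells/well, 18 h preincubation 37 C/5% CO2; cpds (DMSO) pinned, 3 h; LiveBLAzer B/G FRET substrate, 2 h RT.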

[11] = target: Beta-2 adrenergic receptor (Homo sapiens) (UniProt P07550); assay: Adrenergic beta2 receptor (ADRB2) small molecule antagonists, cell-based qHTS assay (AID 1963592); further: nearly all actives have a fitted effect of over 50% in size; further: potency means the concentration at half of the fitted maximal effect
Sequence of Beta-2 adrenergic receptor (Homo sapiens) (P07550 whole entry, looked up): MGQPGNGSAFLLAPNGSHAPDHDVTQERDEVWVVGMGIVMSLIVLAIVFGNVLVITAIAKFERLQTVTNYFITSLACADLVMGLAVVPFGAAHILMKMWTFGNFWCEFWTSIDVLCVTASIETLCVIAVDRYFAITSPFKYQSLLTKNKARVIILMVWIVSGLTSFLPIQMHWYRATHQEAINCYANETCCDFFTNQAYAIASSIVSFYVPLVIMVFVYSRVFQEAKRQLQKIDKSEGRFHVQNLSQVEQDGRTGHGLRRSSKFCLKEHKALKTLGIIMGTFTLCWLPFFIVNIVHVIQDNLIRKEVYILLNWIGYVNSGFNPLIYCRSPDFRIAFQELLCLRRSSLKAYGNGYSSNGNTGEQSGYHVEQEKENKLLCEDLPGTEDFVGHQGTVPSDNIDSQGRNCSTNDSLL
Method in brief: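 Cells (CHO, stable ADRB2 overexpression) incubated 18-20hr at 37C; compounds added from DMSO; agonist mix (1nM isoproterenol, 100uM IBMX, 25uM Ro-20-1724) added; 0.5hr RT; d2-cAMP and anti-cAMP-cryptate added; 1hr RT; 665/615 nm read.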

[12] = target: Beta-2 adrenergic receptor (Homo sapiens) (UniProt P07550); assay: Adrenergic beta2 receptor (ADRB2) small molecule agonists, cell-based qHTS assay (AID 1963593);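 further: CHO cells stably overexpressing human ADRB2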
Method in brief: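 CHO cells stably over-expressing ADRB2 were plated overnight at 37C, then dosed with compounds plus a stimulation mix containing 100uM IBMX and 25uM Ro-20-1724 for 0.5hr at room temperature. cAMP was measured by HTRF competition, 1hr.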

[13] = target: 5-hydroxytryptamine receptor 2A (Homo sapiens) (UniProt P28223); assay: 5-hydroxytryptamine receptor 2A (HTR2A) small molecule antagonists, cell-based qHTS assay (AID 1963586); further: nearly all actives have a fitted effect of over 45% in size
Sequence of 5-hydroxytryptamine receptor 2A (Homo sapiens) (P28223 whole entry, looked up): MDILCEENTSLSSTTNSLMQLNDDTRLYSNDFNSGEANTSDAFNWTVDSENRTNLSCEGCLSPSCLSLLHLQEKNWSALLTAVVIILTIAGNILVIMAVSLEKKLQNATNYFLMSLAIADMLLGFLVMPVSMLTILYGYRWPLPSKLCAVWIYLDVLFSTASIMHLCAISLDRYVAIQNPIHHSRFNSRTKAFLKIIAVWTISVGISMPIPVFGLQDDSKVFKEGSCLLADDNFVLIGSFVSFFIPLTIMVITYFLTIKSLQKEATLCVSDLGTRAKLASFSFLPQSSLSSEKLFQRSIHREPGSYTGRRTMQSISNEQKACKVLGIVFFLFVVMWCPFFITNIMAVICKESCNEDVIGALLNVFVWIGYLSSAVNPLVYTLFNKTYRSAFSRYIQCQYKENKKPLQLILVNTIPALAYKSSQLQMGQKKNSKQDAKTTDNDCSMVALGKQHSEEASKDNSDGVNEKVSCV
Method in brief: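 Antagonist-mode intracellular calcium assay: DOI (4 nM) added after 5 min compound pre-incubation at room temperature to dye-loaded HTR2A-CHO cells. Fluorescence followed for 3 min, sampled every second.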

[14] = target: 5-hydroxytryptamine receptor 2A (Homo sapiens) (UniProt P28223); assay: 5-hydroxytryptamine receptor 2A (HTR2A) small molecule agonists, cell-based qHTS assay (AID 1963587); further: nearly all actives have a fitted effect of over 30% in size; further: potency means the concentration at half of the fitted maximal effect
Method in brief: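 CHO cells stably expressing human HTR2A, plated 18 h, loaded with calcium dye 1 h at 37 C. Agonist mode: compounds added and intracellular calcium fluorescence recorded kinetically for 2 min at 1 sec intervals.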

[15] = target: Muscarinic acetylcholine receptor M1 (Homo sapiens) (UniProt P11229); assay: Cholinergic receptor muscarinic 1 (CHRM1) small molecule antagonists, cell-based qHTS assay (AID 1963588); further: nearly all actives have a fitted effect of over 40% in size
Sequence of Muscarinic acetylcholine receptor M1 (Homo sapiens) (P11229 whole entry, looked up): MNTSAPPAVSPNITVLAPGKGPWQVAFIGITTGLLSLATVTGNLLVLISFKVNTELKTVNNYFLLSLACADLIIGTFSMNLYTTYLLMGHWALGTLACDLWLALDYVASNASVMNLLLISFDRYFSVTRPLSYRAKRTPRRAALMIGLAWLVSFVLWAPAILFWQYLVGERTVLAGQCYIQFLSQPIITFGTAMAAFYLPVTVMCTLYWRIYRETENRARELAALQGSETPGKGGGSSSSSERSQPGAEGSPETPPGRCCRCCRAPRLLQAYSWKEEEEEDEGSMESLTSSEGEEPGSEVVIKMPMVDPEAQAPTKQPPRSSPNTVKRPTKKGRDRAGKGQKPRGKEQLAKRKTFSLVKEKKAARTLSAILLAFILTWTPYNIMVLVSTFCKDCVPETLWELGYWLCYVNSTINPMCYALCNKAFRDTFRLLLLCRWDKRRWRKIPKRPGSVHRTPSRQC
Method in brief: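 CHRM1-CHO calcium-flux assay, antagonist mode. Cells were seeded 18 h, dye-loaded 1 h at 37 C and given compound for 5 min at RT, then acetylcholine was added at 50nM. FDSS fluorescence was read 3 min; 15 concentrations, three runs.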

[16] = target: Muscarinic acetylcholine receptor M1 (Homo sapiens) (UniProt P11229); assay: Cholinergic receptor muscarinic 1 (CHRM1) small molecule agonists, cell-based qHTS assay (AID 1963589); further: nearly all actives have a fitted effect of over 35% in size; further: potency means the concentration at half of the fitted maximal effect
Method in brief: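 Human M1 in stable CHO line; 18 h plating, 1 h dye load 37 C; cpd added (agonist mode); Ca2+ fluorescence kinetic read, 1 s intervals; 15 conc, 3 runs.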

[17] = target: D(2) dopamine receptor (Homo sapiens) (UniProt P14416); assay: Dopamine D2 receptor (DRD2) small molecule antagonists, cell-based qHTS assay (AID 1963595; active means well fitted inhibition curve with a large enough effect in the signal ratio in the repeat runs, with a control signal flat; the % refers to the signal ratio)
Sequence of D(2) dopamine receptor (Homo sapiens) (P14416 whole entry, looked up): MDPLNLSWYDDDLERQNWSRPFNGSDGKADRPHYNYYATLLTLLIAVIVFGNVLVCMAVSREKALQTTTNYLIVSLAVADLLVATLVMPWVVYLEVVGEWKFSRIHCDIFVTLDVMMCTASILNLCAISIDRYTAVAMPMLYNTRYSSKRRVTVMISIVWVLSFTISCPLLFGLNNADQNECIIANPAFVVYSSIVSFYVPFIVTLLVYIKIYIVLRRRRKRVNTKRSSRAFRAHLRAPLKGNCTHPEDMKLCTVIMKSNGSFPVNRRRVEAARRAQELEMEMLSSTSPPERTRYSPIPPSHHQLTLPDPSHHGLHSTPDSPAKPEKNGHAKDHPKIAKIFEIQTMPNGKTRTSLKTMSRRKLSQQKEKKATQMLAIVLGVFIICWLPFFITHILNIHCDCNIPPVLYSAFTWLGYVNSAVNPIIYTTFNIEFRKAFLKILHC
Method in brief: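 HTRF cAMP read-out at 665 and 620 nm emission (340 nm excitation). Antagonist mode: compounds were tested against 12 nM quinpirole in DRD2-HEK293 cells, with 200 nM NKH477 raising cAMP and 0.1 mM Ro20-1724 blocking its breakdown.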

[18] = p53 small molecule agonists, cell-based qHTS assay (AID 1963582; active means well fitted activation curve with a large enough effect in the signal ratio in the repeat runs, not every such curve was filed as active; the % refers to the signal ratio)
Method in brief: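 Reporter line: p53RE-bla. Pre-incubation 5 h, 37 C, 5% CO2; compound (DMSO, pin tool) 16 h, 37 C; B/G FRET substrate 2 h RT; fluorescence intensity read.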

[19] = cAMP Responsive Elements (CRE) small molecule antagonists, cell-based qHTS assay (AID 1963591; active means well fitted inhibition curve with a large enough effect in the signal ratio in the repeat runs, not every such curve was filed as active; the % refers to the signal ratio)
Method in brief: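 Beta-lactamase reporter read by FRET substrate (LiveBLAzer B/G) after 2 h at room temperature. CRE-bla HEK293T cells had received compound plus 0.25 uM (final) NKH477 for 3 h at 37 °C.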

[20] = target: D(2) dopamine receptor (Homo sapiens) (UniProt P14416); assay: Dopamine D2 receptor (DRD2) small molecule agonists, cell-based qHTS assay (AID 1963594); further: nearly all actives have a fitted effect of over 35% in size; further: potency means the concentration at half of the fitted maximal effect
Method in brief: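 HEK293 cells stably expressing human DRD2, pre-treated with PDE inhibitor Ro20-1724 (0.1 mM final) and compound 10 min at room temperature, then stimulated with NKH477 (200nM […]) for 30 min. cAMP read by HTRF (665/620 nm).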

SMILES	Potency [1]	Potency [2]	Potency [3]	Potency [4]	Potency [5]	Potency [6]	Potency [7]	Potency [8]	Potency [9]	Potency [10]	Potency [11]	Potency [12]	Potency [13]	Potency [14]	Potency [15]	Potency [16]	Potency [17]	Potency [18]	Potency [19]	Potency [20]
CC(O)CO (stereo not drawn)	inactive	inactive	inactive	inactive	inactive	inactive	inactive	inactive	inactive	inactive	inactive	inactive	–	–	–	–	–	–	–	–
CC(=O)Nc1ccc2c(c1)Cc1cc(NC(C)=O)ccc1-2	inactive	inactive	inactive	inactive	inactive	inactive	inactive	inactive	inactive	–	inactive	inactive	inactive	inactive	inactive	inactive	inactive	–	–	–
O=C(O)Cn1c(=O)n(Cc2ccc(Br)cc2F)c(=O)c2ccc(Cl)cc21	inactive	inactive	inactive	inactive	inactive	inactive	–	inactive	–	inactive	inactive	inactive	inactive	inactive	inactive	inactive	inactive	inactive	inactive	–
CC(=O)Oc1ccc(C)cc1	inactive	inactive	inactive	inactive	–	inactive	inactive	inactive	inactive	inactive	inactive	–	inactive	inactive	inactive	–	inactive	inactive	inactive	inactive
O=C(Cl)c1cccc(C(=O)Cl)c1	inactive	inactive	inactive	inactive	inactive	inactive	inactive	inactive	inactive	inactive	inactive	–	inactive	inactive	inactive	–	inactive	inactive	inactive	inactive
C=C(C)C(=O)OCCCCCC	inactive	inactive	inactive	inactive	inactive	inactive	–	inactive	inactive	inactive	inactive	–	inactive	inactive	inactive	inactive	inactive	inactive	–	inactive
CC(=O)Nc1ccc(C(=O)CCl)cc1	54.8 µM (active) and 9.69 µM (active)	inactive	inactive	inactive	inactive	inactive	inactive	inactive	inactive	–	inactive	–	inactive	inactive	inactive	inactive	inactive	–	inactive	inactive
O=C1OC2(c3ccccc31)c1cc(I)c(O)c(I)c1Oc1c2cc(I)c(O)c1I	inactive and 33.1 µM (active)	22.1 µM (active) [middle of 4 runs]	31.3 µM (active) and 26.8 µM (active)	39 µM (active) and 22.1 µM (active) and 19 µM (active)	inactive	inactive	inactive	inactive	inactive	inactive	33.5 µM (active)	–	inactive	31.3 µM (active) [middle of 4 runs]	inactive	33.4 µM (active) [middle of 4 runs]	–	inactive	inactive	39 µM (active) and 31 µM (active)
CCCOC(=O)c1cc(O)c(O)c(O)c1	inactive	inactive	inactive	inactive	inactive	inactive	–	inactive	–	–	inactive	inactive	inactive	inactive	inactive	inactive	inactive	–	inactive	inactive
C[C@H]1C[C@H]2[C@@H]3CCC4=CC(=O)C=C[C@]4(C)[C@@]3(F)[C@@H](O)C[C@]2(C)[C@@]1(O)C(=O)CO	inactive	inactive	inactive	inactive	inactive	inactive	inactive and 793 nM (active)	inactive	–	inactive	inactive	–	–	–	–	–	inactive	inactive	–	inactive
COC(=O)CCC(=O)OC	inactive	inactive	inactive	inactive	inactive	–	inactive	inactive	inactive	inactive	inactive	inactive	inactive	inactive	inactive	inactive	inactive	–	inactive	inactive
Cc1nnc(NS(=O)(=O)c2ccc(N)cc2)s1	inactive	inactive	inactive	inactive	inactive	inactive	inactive	–	inactive	inactive	inactive	inactive	–	–	–	–	inactive	inactive	inactive	–
CCCCC1C(=O)N(c2ccccc2)N(c2ccccc2)C1=O	inactive	inactive	inactive	inactive	inactive	inactive	inactive	inactive	inactive	inactive	inactive	inactive	–	–	–	–	inactive	–	inactive	inactive
CCCCC(CC)COC(=O)/C=C\C(=O)OCC(CC)CCCC (stereo not drawn)	inactive	inactive	inactive	inactive	inactive	inactive	–	inactive	inactive	inactive	inactive	–	inactive	inactive	inactive	inactive	inactive	inactive	inactive	inactive
Nc1ccc(O)c(C(=O)O)c1	inactive	inactive	inactive	inactive	inactive	–	inactive	inactive	inactive	inactive	inactive	–	inactive	inactive	inactive	inactive	inactive	inactive	–	inactive
